LGR2 antag – Drosophila LGR2 receptor signaling inhibition; 380,000 tested, 0.35% active; HEK293 LGR2, CRE-luciferase, bursicon-stimulated, 4 h; inhibition, % at 9.99 µM;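 active means drop in luminescence signal, shown as inhibition above about 50% in the replicate tests, limit read from the data, passing the limit was not always enough; inconclusive means probably only some replicates passing the limit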;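 further: agonist challenge used bursicon conditioned medium at about half maximal strength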
EWS-Fli inh – blocks EWS/Fli oncoprotein-driven transcription | inhibition, % at 12.6 µM | A673 NR0B1-luciferase reporter, viability-normalised | 350,000 tested, 0.67% active | AID 651661;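 active means mean inhibition of at least 50% after viability correction, with every replicate also passing that limit; inconclusive means mean reaches 50% but only one of two replicates passes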;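 further: firefly luciferase signal divided by Alamar Blue viability fluorescence both relative to DMSO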
PAX8 inh HTS – inhibitors of PAX8 transcriptional activity in RMG-I cells. AID 652154. RMG-I TPO-luciferase reporter, SteadyGlo, 24 h. 360,000 tested, 1.2% active. inhibition, % at 12.6 µM;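 active means mean replicate inhibition at least 60% with every replicate also reaching 60%; inconclusive means only one of the two criteria is met; inactive means mean below 60% and not all replicates reaching 60%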;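 further: luciferase light reporting Pax8 driven TPO promoter activity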
EBV LMP1 NFkB – reduces LMP1-driven NF-kappaB luciferase signal; LMP1-induced NF-kappaB luciferase reporter cells, luminescence; inhibition, % at 12.5 µM; 350,000 tested, 0.69% active; AID 504558; in the data active means inhibition above about 41%; inconclusive means no clear call, values can overlap the other calls
Shn3 3UTR inh – inhibitors of Schnurri-3 3'UTR reporter in osteoblasts. Clone20 osteoblast Shn3 3'UTR firefly luciferase, 24 h. inhibition, % at 12.5 µM. 360,000 tested, 0.52% active;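 active means mean inhibition of at least 75% with every replicate also reaching 75%; inconclusive means mean inhibition at least 75% but some replicate below; inactive means mean inhibition below 75%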
TRPM1 prom inh – inhibitors of MITF-driven TRPM1 promoter in melanoma cells. inhibition, % at 12.5 µM. AID 488899. 330,000 tested, 0.83% active. SK-MEL-5 TRPM1 promoter luciferase, 24 h;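 active means mean inhibition across replicates of 60% or more, whatever share of single replicates reaches that level; inconclusive means some that reach 60%, reason not given; inactive means mean inhibition across replicates below 60%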
Hits are given with their value; - = inactive; ? = inconclusive; . = not tested or not shown. An excerpt weighted towards active compounds, which were near 2.2% of everything screened.

SMILES	LGR2 antag	EWS-Fli inh	PAX8 inh HTS	EBV LMP1 NFkB	Shn3 3UTR inh	TRPM1 prom inh
COc1ccc2c3c([nH]c2c1)[C@@H](CO)N(Cc1ccccc1)CC31CN(C(=O)c2cccnc2)C1	-	-	.	.	.	.
Cc1cc(C)nc(NC(=O)/C=C/c2ccccc2Cl)n1	.	.	.	-	-	-
C[C@@H]1CCCCO[C@@H](CN(C)Cc2ccc(C(F)(F)F)cc2)[C@@H](C)CN([C@@H](C)CO)C(=O)c2cc(NC(=O)Nc3ccc4c(c3)OCO4)ccc2O1	-	-	-	.	.	.
CC(=O)C1=C(c2ccc(Br)cc2)C(=O)c2ccccc2C1=O	99	.	99	92	97	84
Nc1ccccc1NC(=O)c1ccccc1	.	.	-	44	-	-
COc1ccc(/C=C2\Sc3ccc(C(=O)NCCN4CCCCCC4)cc3N(C)C2=O)cc1	-	-	-	-	-	62.9
CN(C)CCn1cnc2c(c1=N)C(c1ccccc1)c1ccc3ccccc3c1O2 (configuration not stated)	-	-	-	-	-	93
CCc1ccn2cc(-c3cc(-c4ccccc4)no3)nc2c1	103	75	83	70	-	78
Oc1cccc(Nc2c3ccccc3nc3ccccc23)c1	-	-	-	-	-	-
O=C(NCCc1cccs1)c1ccc(Cl)cc1	-	-	-	-	-	-
Cc1nc([N+](=O)[O-])c(Br)n1Cc1ccc(Cl)c(Cl)c1	-	53.6	-	-	-	-
N#Cc1cccc(-c2ccc([C@@H]3[C@H](CO)N4CCCCN(C(=O)Nc5cccc(F)c5)C[C@@H]34)cc2)c1	96	-	-	.	.	.
CC(=O)/C=C1/C(=O)Nc2ccccc21	-	-	-	-	-	-
CC(=NNC(=S)N1CC2CCC(CC2)C1)c1ccccn1	?	-	-	-	86	.
Cc1cc(C(=O)CCl)c(C)n1CCc1ccc(Cl)cc1	-	-	-	-	-	78
CCN1CCN(CCNC(=O)c2ccc3c(c2)N(Cc2ccc(F)cc2)C(=O)/C(=C/c2ccccc2)S3)CC1	-	-	-	-	-	92
O=C(CCl)N1N=C(c2cccs2)CC1c1ccco1 (configuration not stated)	-	71	-	-	-	-
O=c1c2c3c(sc2nc(NCCO)n1CCc1ccccc1)CCCCC3	-	.	-	-	-	-
CCOC(=O)c1cn(CC(=O)Nc2cccc(Cl)c2C)nn1	.	.	.	-	95	-
O=C(CCS(=O)(=O)c1ccccc1)Nc1nncs1	-	-	67	-	-	-
NC1=NC[C@H](c2ccccc2)N1CCc1cc(C(F)(F)F)cc(C(F)(F)F)c1	-	61.3	-	-	-	-
CO[C@@H]1CN(C)C(=O)c2cc(NC(=O)CC(F)(F)F)ccc2OC[C@@H](C)N(C(=O)c2ccccc2F)C[C@@H]1C	-	-	-	.	.	.
COC(=O)[C@H]1[C@H](CO)[C@H]2Cn3c(ccc(/C=C/c4ccccc4)c3=O)[C@H]2N1C(=O)C1CCCC1	-	-	.	.	.	.
Cc1cccc(N2CCN(C(=O)CSCc3c(C)noc3C)CC2)c1C	.	.	.	-	85	-
COc1cccc(-c2nc3n(n2)C(c2cccs2)C(C(=O)Nc2cccnc2)=C(C)N3)c1 (configuration not stated)	-	-	-	50	-	-
SMILES	LGR2 antag	EWS-Fli inh	PAX8 inh HTS	EBV LMP1 NFkB	Shn3 3UTR inh	TRPM1 prom inh
O=S(=O)(N[C@@H]1CC[C@H](CCn2cc(-c3ccccc3F)nn2)O[C@H]1CO)c1ccc(Cl)cc1	-	-	-	.	.	.
O=[N+]([O-])c1ccc(C(=S)N2CCN(Cc3ccccc3)CC2)cc1	-	.	.	-	-	-
COc1ccc(/C=N/NC(=O)c2[nH]nc3c2CCc2ccccc2-3)cc1OC	-	53	-	-	-	-
Cc1cc2[nH]c3c4ccccc4nc(C)c3c2cc1C	-	60.7	85.8	-	-	86.2
O=c1nc(N/N=C/c2c[nH]c3ccccc23)cn[nH]1	-	-	-	-	-	-
O=C(Nc1nc2cc3c(cc2s1)OCO3)C1=COCCO1	.	80	-	73	-	83
COc1ccc(-n2cc(-c3ccccc3)c3c(N4CCOCC4)ncnc32)cc1	-	-	64	-	-	-
C[C@H]1CN([C@@H](C)CO)C(=O)Cc2cc(NC(=O)Cn3cnnn3)ccc2O[C@H]1CN(C)Cc1ccccc1	-	-	-	.	.	.
CCCN(C)C[C@H]1OCCCC[C@@H](C)Oc2ccc(NC(=O)c3ccncc3)cc2C(=O)N([C@@H](C)CO)C[C@H]1C	-	-	-	.	.	.
O=C(CCN1CCCCC1)NCC[C@@H]1CC[C@@H](NC(=O)C2CCCC2)[C@H](CO)O1	-	-	-	.	.	.
CCOC(=O)C1CCN(C(=O)CNC(=O)OC(C)(C)C)CC1	-	.	.	43	-	-
Cc1cc(C(F)(F)F)c(C#N)c(SCC(=O)Nc2nc3ccccc3s2)n1	-	-	-	-	-	-
COc1ccc(-n2c(C)cc(C(=O)CN3C(=O)c4ccccc4C3=O)c2C)cc1	-	.	-	-	-	-
Cc1cc(OCCCn2cnc3ccccc3c2=O)ccc1[N+](=O)[O-]	-	-	88	-	-	-
C[C@@H]1CN([C@H](C)CO)C(=O)c2cccc(NC(=O)NC3CCCCC3)c2O[C@H]1CN(C)Cc1ccc(Cl)c(Cl)c1	-	-	.	.	.	.
C[C@@H]1CCCCO[C@H](CN(C)Cc2ccccc2)[C@@H](C)CN([C@@H](C)CO)C(=O)c2cc(NC(=O)Nc3ccc4c(c3)OCO4)ccc2O1	-	-	-	.	.	.
C[C@@H]1CN([C@H](C)CO)C(=O)c2cc(NC(=O)NC3CCCCC3)ccc2O[C@H]1CN(C)Cc1ccc(C(=O)O)cc1	-	-	-	.	.	.
O=C(Cn1c2ccccc2c(=O)c2ccccc21)N/N=C/c1ccc(N2CCCC2)c([N+](=O)[O-])c1	-	.	-	-	-	89
COc1ccc(CN(C)C[C@@H]2Oc3ccc(NS(=O)(=O)c4cccs4)cc3CC(=O)N([C@@H](C)CO)C[C@H]2C)cc1	-	-	-	.	.	.
